Screening data: PubChem, National Center for Advancing Translational Sciences (NCATS)
An excerpt weighted towards active compounds, which were near 0.41% of everything screened.
Menin-MLL TR inh – inhibitors of human menin-MLL interaction, mutant MLL peptide | O00255 | Menin + Texas Red MLL mutant peptide, fluorescence polarization | Potency, µM (series often up to 61.6 µM), inactives show top-dose FP activity change, negative = inhibition, usual class: inhibitors | actives 0.23% (n = 270,000); active = well fitted inhibition curve with a large enough effect in the polarisation, with a control signal flat, not every such curve was filed as active; inconclusive = small, poorly fitted or top-dose-only effect, or effect the other way, or a change in a side signal; inactive = no such curve, though single readings can be large or run the other way; the % refers to the polarisation; note: potency is the fitted concentration of half-maximal effect; % of control where 0% means no effect
MLL CXXC-DNA inh – MLL CXXC-DNA interaction inhibition; Q03164; MLL-CXXC / FITC-HOXA9 DNA fluorescence polarization; Potency, µM (series often up to 115 µM), inactives show at the highest dose activity change, negative = inhibition, most hits filed as inhibitors; actives 0.037% (n = 290,000); AID 2662; active = well fitted inhibition curve with a large enough effect in the polarisation, with a control signal flat, not every such curve was filed as active; inconclusive = small, poorly fitted or top-dose-only effect, or effect the other way, or a change in a side signal; inactive = no such curve, though single readings can be large or run the other way; the % refers to the polarisation; note: potency is the fitted concentration of half-maximal effect
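Steps: dispense CXXC domain solution (7 uM) → pin compounds or unlabeled HOX-A9 DNA control → 5 min ambient → add FLSN-HOX-A9 solution (50 nM) → spin → 30 min ambient → fluorescence polarization. Tris pH 7.5/NaCl/DTT/BSA buffer.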
Menin MLL FP FL – inhibitors of human menin-MLL interaction, wild-type MLL peptide | Fluorescence polarization, fluorescein-MLL peptide displacement from menin | FP activity change, % at 61.4 µM | 290,000 tested, under 10 active | AID 1766; active = well fitted curve in the direction sought with a large enough effect in the polarisation, not every such curve was filed as active; inconclusive = small, poorly fitted or top-dose-only effect, or effect the other way, or a change in a side signal; inactive = no such curve, though single readings can be large or run the other way; the % refers to the polarisation; note: % of control where 0% means no effect
PKM2 act – PKM2 (human) enzyme activation; P14618; purified PKM2, Kinase-Glo ATP luminescence, activation; response scale: 0% is enzyme alone, no compound; Potency, µM (highest dose often 57.5 µM), without a hit: at the highest dose activation, most hits filed as activators; actives 0.34% (n = 260,000); AID 1631; active = well fitted activation curve with a large enough effect; inconclusive = small, poorly fitted or top-dose-only effect; inactive = no such curve, though single readings can be large or run the other way; note: potency is the fitted concentration of half-maximal effect; % is set by controls: 0 for no effect and ±100 for the full control effect; nearly all actives have a fitted effect of over 55% in size
Target sequence (P14618 whole entry, looked up): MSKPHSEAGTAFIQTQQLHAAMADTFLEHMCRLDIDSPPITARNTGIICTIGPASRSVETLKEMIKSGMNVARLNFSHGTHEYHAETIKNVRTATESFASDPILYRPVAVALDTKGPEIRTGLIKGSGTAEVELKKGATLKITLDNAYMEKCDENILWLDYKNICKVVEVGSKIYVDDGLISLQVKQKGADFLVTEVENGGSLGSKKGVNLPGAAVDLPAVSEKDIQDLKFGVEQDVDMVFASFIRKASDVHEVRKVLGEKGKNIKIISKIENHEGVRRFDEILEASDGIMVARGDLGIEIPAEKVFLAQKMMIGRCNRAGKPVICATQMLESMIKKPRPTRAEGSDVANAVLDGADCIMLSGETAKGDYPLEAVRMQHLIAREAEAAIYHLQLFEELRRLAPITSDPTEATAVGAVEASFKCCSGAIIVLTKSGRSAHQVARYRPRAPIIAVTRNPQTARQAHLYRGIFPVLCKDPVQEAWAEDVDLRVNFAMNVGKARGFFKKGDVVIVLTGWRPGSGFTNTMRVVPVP
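hPK-M2, >95% pure; 0.1 mM ADP / 0.5 mM PEP final; imidazole pH7.2 buffer w/ 7 mM MgCl2, 50 mM KCl; 1 h RT; Kinase-Glo lum. Intermediate enzyme activity for dual inhibitor/activator qHTS.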
* marks the source's active call; other numbers are inactive results; ? = inconclusive; / = no result given; [ ] = dose if it differs, or a comment.

SMILES | Menin-MLL TR inh | MLL CXXC-DNA inh | Menin MLL FP FL | PKM2 act
O=C(NC1=NCCS1)c1cc(-c2ccc(-c3ccccc3)cc2)nc2ccccc12 | 11.2µM* | / | 1.7 | 0.9%
Cc1cc(C)n2cc(CSc3nnnn3-c3ccccc3)nc2n1 | -3.0% | -8.6% | 1.9 | 8.91µM*
O=c1[nH]c(N/N=C/c2cc3c(cc2[N+](=O)[O-])OCO3)nc2ccccc12 | / | 6.9% | -6.8 | 39.8µM*
CNC(=S)N1N=C(c2ccc(C)cc2)CC1c1ccc(OC)cc1 (stereo unspecified) | 15.1% | 11.8% | -6.1 | 22.4µM*
COc1cccc([C@@H]2Oc3ccc(Br)cc3C(=O)[C@H]2OC(=O)NS(=O)(=O)c2ccc(C)cc2)c1 | 1.0% | / | ? | /
CCCCn1c(SCN2C(=O)c3ccccc3C2=O)nc2cc(S(N)(=O)=O)ccc21 | 2.3% | 3.9% | 3.4 | 15.8µM*
COC(=O)C1=C(C)N(Cc2ccccc2)C2=C(C(C)=O)C(c3ccccc3)[C@@](O)(C(=O)OC)C(=O)N2C1c1ccccc1 (stereo partly specified) | 1.1%[11.7 µM] | / | -0.3[11.7 µM] | /
O=C1CC(N(CCc2ccccc2)C(=S)Nc2cc(Cl)ccc2Cl)C(=O)N1c1c(Cl)cccc1Cl (stereo unspecified) | 10µM* | 5.7% | 1.0 | -7.8%
COC(=O)C/C=C1\c2ccc3c(c2[C@@H](OC)[C@@H]1C)OCO3 | 4.4% | / | -0.4 | /
C/C=C/C=C\C(=O)Nc1cccc(C2=NOC3(C2)C[C@H](C(N)=O)N(C(=O)CC#N)C3)c1 (stereo partly specified) | / | -1.2% | -0.7 | 20µM*
CCc1nnc(NS(=O)(=O)c2ccc(NC(=O)OC)cc2)s1 | 5.0% | 1.0% | -1.7 | 28.2µM*
CCCCn1c(SCn2nnc3ccccc3c2=O)nc2cc(S(N)(=O)=O)ccc21 | / | 12.2% | 3.2 | 6.2%
COC(=O)[C@@]1(Cc2ccc(F)cc2)[C@H]2c3cc(C(=O)N4CCCC4)n(Cc4ccc(C)o4)c3C[C@H]2CN1C(=O)c1ccccc1 | -16.5% | / | 7.0 | 12.6µM*
O=S(=O)(Nc1nc2c(s1)CCCC2)c1ccc(F)cc1 | 0.0% | 5.7% | 0.5 | ?
COc1ccc2c(c1)O[C@@H](c1cccc(C(F)(F)F)c1)[C@H](OC(=O)NS(=O)(=O)c1ccc(C)cc1)C2=O | -4.1% | / | -1.2 | /
Cc1cc(C)c(S(=O)(=O)NCCn2c(C)cc3ccccc32)c(C)c1 | ? | 8.3% | -20.4 | -0.3%
O=C(CSc1nnc2c(n1)[nH]c1ccc(S(=O)(=O)N3CCOCC3)cc12)Nc1ccc(F)c(F)c1 | ? | 16.2% | 1.4 | -10.6%
CCCCn1c(N)c(Sc2ccc(C)cc2)c(=O)[nH]c1=O | -8.8% | 3.7% | -0.4 | 15.8µM*
O=C(Nc1nc(-c2ccc3c(c2)Cc2ccccc2-3)cs1)c1ccccc1 | 15.8µM* | 5.3% | 2.5 | -11.9%
Cc1cccc2nc(CSc3nnnn3-c3ccccc3)cn12 | 1.5%[11.7 µM] | -11.2% | 2.7 | 19.7%
CCCN1C=CC(=C/C=C(\C#N)C(=O)OCC)C=C1 | 17.4% | ? | ? | -2.6%
CC(=O)OCON[N+]([O-])=NC(C)C | ? | / | -4.3 | /
Cc1ccc(N2C(=O)SC(N(CC(=O)O)c3cccc(C)c3)C2=O)cc1 (stereo unspecified) | 11.0% | -4.8% | 4.6 | -0.8%
C[C@@H](CCc1ccc(O)cc1)NCCc1ccc(O)c(O)c1 | -0.3%[24.8 µM] | / | 21.2 | /
CC(=O)NCCc1nc2cc(NS(=O)(=O)c3ccc(Cl)cc3)ccc2n1C | -0.6% | -6.7% | 0.9 | -0.9%
SMILES | Menin-MLL TR inh | MLL CXXC-DNA inh | Menin MLL FP FL | PKM2 act
COc1ccc(-c2ccc(OC)c(C3C4C=CCCC4(C)C(=O)N3Cc3ccccc3)c2)cc1 (stereo unspecified) | -6.2% | / | -9.5 | /
Cc1cccc(NC(=O)CS(=O)(=O)c2c[nH]c3ccccc23)c1C | 9.0% | -1.6% | -0.3 | 25.1µM*
Cc1cc(C)n2cc(CSc3nnnn3-c3ccc(Cl)cc3)nc2n1 | -14.1% | -6.3% | 3.5 | 15.8µM*
CC(C)NC(=O)N1CC[C@@]2(CCCN(C(=O)c3cnccn3)C2)C1 | 14.5% | / | 1.3 | /
O=C(NCCOC(=O)c1cccs1)c1cccnc1 | 3.4% | 5.8% | 3.6 | -1.1%
COc1ccc(S(=O)(=O)Nc2ccc(-n3cccc3)cc2)cc1 | ? | -5.9% | 4.7 | 10µM*
CCCCNS(=O)(=O)c1ccc2nc(SCC(=O)Nc3ccccc3)[nH]c2c1 | 7.0% | -2.6% | / | 2.8%
C[C@]12C[C@@](C)(C=C1/C=C/c1ccc(F)cc1)C(=O)C[C@H]2c1ccc(F)cc1 | 19.0% | / | -0.6 | /
Cc1cc2c(cc1S(=O)(=O)Nc1cccc(F)c1)n(C)c(=O)c(=O)n2C | 12.7% | / | 1.9 | 2µM*
